Assay outcomes as filed in PubChem BioAssay.
Vaccinia mCherry – vaccinia inhibition (mCherry reporter) | Vaccinia virus mCherry reporter infection, fluorescence | Potency, µM (titrated, usually from 36.5 µM), actives largely listed as inhibitors | 310,000 tested, 0.63% active | AID 720579; calls by dose curve; tested in A549 cells; further: nearly all actives have a fitted effect of over 35% in size
Lassa entry inh – Lassa virus entry inhibition | Lassa virus pseudotype entry inhibition, cell reporter | Potency, µM (series often up to 37.9 µM), most hits filed as inhibitors | 300,000 tested, 1.2% active | AID 540256; calls by dose curve; tested in HEK293 cells; further: nearly all actives have a fitted effect of over 50% in size
Sm TGR inh – inhibitors of Schistosoma mansoni thioredoxin glutathione reductase. Q962Y6. purified TGR, DTNB reduction, TNB absorbance 405 nm. Potency, µM (highest dose often 114 µM), actives largely listed as inhibitors. 360,000 tested, 3% active; active means well fitted inhibition curve with a large enough effect; inconclusive means small, poorly fitted or top-dose-only effect; inactive means no such curve, though single readings can be large or run the other way; further: nearly all actives have a fitted effect of over 60% in size
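Kinetic colorimetric format: TGR-catalysed, NADPH-driven DTNB reduction monitored via TNB absorbance. Enzyme dispensed at 20 nM; compound exposure 15 min at room temperature before reaction start.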
FMDV antiviral – blocks foot and mouth disease virus; FMDV antiviral cell-based qHTS; Potency, µM (highest dose often 57.9 µM), usual class: inhibitors; 410,000 tested, 1.2% active; calls by dose curve; tested in HEK293T cells; further: read-out not given here; nearly all actives have a fitted effect of over 45% in size
VACV Venus inh – vaccinia inhibition (Venus reporter); Vaccinia virus Venus reporter expression, fluorescence; Potency, µM (top dose mostly 36.5 µM), actives largely listed as inhibitors; 330,000 tested, 0.46% active; calls by dose curve; tested in A549 cells; further: nearly all actives have a fitted effect of over 30% in size
MARV entry inh – inhibitors of Marburg virus binding or cell entry; Marburg virus pseudotyped entry inhibition, cell reporter; Potency, µM (top dose mostly 37.8 µM), actives largely listed as inhibitors; 300,000 tested, 1.8% active; calls by dose curve; tested in HEK293 cells
Numbers stand for hits; - = inactive; ? = inconclusive; . = no result shown; [ ] = remark or other dose. In the library only some 5.4% were active in any assay of this set; here they are far more common.

SMILES | Vaccinia mCherry | Lassa entry inh | Sm TGR inh | FMDV antiviral | VACV Venus inh | MARV entry inh
CCCCn1nnnc1C(CCSC)N1CCC(n2c(=O)[nH]c3ccccc32)CC1 (configuration not stated) | - | . | . | - | - | .
CCCCC1=CC2=CC(=O)C(C)(OC(=O)C3CCCC3)C(=O)C2=CO1 (configuration not stated) | - | . | 40µM | - | - | .
Cc1ccc(S(=O)(=O)/N=C2/NC(=O)/C(=C/c3ccc(Br)o3)S2)cc1 | - | - | 22µM | - | - | -
COCCCNC(=O)Cn1c(=O)n(-c2ccc(C)c(C)c2)c(=O)c2c3c(sc21)CCCCC3 | - | - | 89µM | - | - | -
CC(NCc1ccc(OCc2ccc(Cl)cc2)cc1)C(O)c1ccccc1 (configuration not stated) | ? | ? | - | - | ? | 13µM
CCC(=O)Nc1nnc(SCC(=O)c2ccc3c(c2)Cc2ccccc2-3)s1 | - | 6.51µM | - | . | - | ?
Oc1ccc(NCc2ccc(OCc3ccccc3)cc2)cc1 | - | ? | 7.08µM | - | - | ?
CCOC(=O)c1ccc2oc(=O)n(Cc3ccccc3)c2c1 | - | - | - | - | - | .
C[C@@H](CSc1ccc(Br)cc1)CN1CC[C@H](NC(=O)OCc2ccccc2)CCC1=O | - | . | . | 25µM | ? | .
S=C(Nc1ccccc1)Nc1cc(Cl)ccc1Oc1ccccc1 | - | - | - | - | - | -
CCNC(=O)C1CCCN(c2nn3cc(-c4ccc(C)cc4)nc3s2)C1 (configuration not stated) | - | - | - | 20µM | - | .
CCOc1ccccc1NC(=O)CN1C(=O)COc2ccc(S(=O)(=O)N3CCCCC3)cc21 | - | - | - | - | - | .
O=C(CC1C(=O)NCCN1Cc1ccccc1C(F)(F)F)NC1CCCCCC1 (configuration not stated) | . | . | 25.1µM | - | . | .
COc1ccc(C)cc1NC(=O)c1ccc2c(c1)nnn2C1CCCC1 | - | - | - | - | - | .
N=c1ccn2c(n1)O[C@H]1[C@H](O)[C@@H](CO)O[C@H]12 | . | ? | - | - | . | ?
COc1ccccc1NC(=S)NC(=O)Cc1ccccc1 | -[7.34 µM] | - | . | - | -[7.34 µM] | -
CCOC(=O)N1CCN(C(=O)CSCC(=O)Nc2nc(-c3ccc4c(c3)OCO4)cs2)CC1 | . | - | - | ? | . | ?
CC(C)CS(=O)(=O)c1oc(-c2ccc(F)cc2)nc1S(=O)(=O)c1ccccc1 | -[7.34 µM] | ? | 1.12µM | 25.1µM | -[7.34 µM] | ?
COc1cccc(CNc2ccc(N3CCCCC3)cc2)c1OC | . | ? | 25µM | - | - | ?
O=C(NCCCN1CCOCC1)C1CCC(=O)N1CCc1ccccc1 (configuration not stated) | - | . | 89µM | - | - | .
CC(C)CON=C1C[C@@H](O)[C@@H](O)[C@@H]2[C@H]3C(=O)N(c4ccc(F)cc4F)C(=O)[C@@H]3CC[C@H]12 | . | . | . | . | . | -
COc1ccc(CC(=O)NCc2ccc3c(c2)CCN3C(=O)c2ccc(Cl)cc2)cc1OC | - | 11µM | - | ? | ? | .
Cc1ccc(Cn2c(NCCc3ccccc3)nc3c2c(=O)n(C)c(=O)n3C)cc1 | ? | ? | - | 16µM | ? | ?
COc1ccc(C(=O)Nc2ccccc2C(=O)N/N=C/c2cccc3ccccc23)cc1 | . | ? | - | 0.316µM | . | ?
CCOCCCNC(=O)C(c1ccc(C)cc1)N(Cc1ccc2c(c1)OCO2)C(=O)c1ccc(NC(C)=O)cc1 (configuration not stated) | - | ? | - | - | - | ?
SMILES | Vaccinia mCherry | Lassa entry inh | Sm TGR inh | FMDV antiviral | VACV Venus inh | MARV entry inh
C(=N\Nc1nncc2ccccc12)/c1ccccn1 | 10µM | 1.1µM | - | ? | ? | ?
O=C(O)CSC1=c2ccccc2=NC1c1cccs1 (configuration not stated) | . | . | . | . | . | -
Cc1ccc(N(CC(=O)NCCc2ccc(F)cc2)S(=O)(=O)c2ccc(Cl)c([N+](=O)[O-])c2)c(C)c1 | . | 23µM | - | ? | . | ?
Cc1cccc(N2CCN(S(=O)(=O)c3ccc4c(c3)CCCN4C(=O)C3CCC3)CC2)c1C | - | 6.3µM | - | ? | - | .
CCc1ccc(NC(=O)CN2C(=O)C(c3ccc(C)cc3)=NC23CCCCC3)cc1 | - | - | - | - | - | ?
CCC1CN(C(=O)N2CCC(C(=O)NCCc3ccc(OC)cc3OC)CC2)c2cc(C)ccc2O1 (configuration not stated) | - | - | - | 28µM | - | .
CNC(=O)CN1C(=O)COc2ccc(S(=O)(=O)N3CCC(C)CC3)cc21 | - | - | - | - | - | -
COc1cc(Nc2nc3ccccc3c3nnc(C)n23)cc(OC)c1 | - | - | - | - | - | .
Cc1ccc(-n2ncc3c(N(C)Cc4ccccc4)ncnc32)cc1 | - | - | - | - | - | .
CCc1cc2c(=O)n(Cc3ccco3)c(SCC(=O)NC3CCS(=O)(=O)C3)nc2s1 (configuration not stated) | - | - | 16µM | - | - | -
CC[N+]1(C)[C@@H]2CC[C@H]1CC(OC(=O)[C@H]1CCC(C(=O)OC3C[C@H]4CC[C@@H](C3)[N+]4(C)CC)(c3ccccc3)c3ccccc31)C2 (some centres not stated) | - | . | 50.1µM | - | - | .
O=C(O)CSC1CC(=O)N(c2ccc(Cl)c(Cl)c2)C1=O (configuration not stated) | . | - | 18µM | - | - | ?
CCOP1(=O)C=C(Sc2ccc([N+](=O)[O-])cc2[N+](=O)[O-])C(C)(C)O1 (configuration not stated) | - | - | . | ? | - | -
COc1cccc(NC(=O)c2ccc(NCCCN3CCC(C)CC3)c([N+](=O)[O-])c2)c1 | - | - | - | - | - | 3.98µM
COc1ccc(NC(=O)c2c(C)oc3ccc(O)c(CN4CCCCCC4)c23)cc1 | - | ? | - | - | - | ?
CC1Cc2ccccc2N1S(=O)(=O)c1cnc(Cl)c(Cl)c1 (configuration not stated) | . | . | - | - | . | .
C#CCOCCOCCOCCNc1nc(N2CCN(C(=O)CCCCCCCCCCNC(=O)[C@H](CCCCN)n3cc(C[C@@H](C)CC)nn3)CC2)nc(N2CCN(C(=O)CCCCCCCCCCNC(=O)[C@H](CCCN=C(N)N)n3cc(C[C@@H](C)CC)nn3)CC2)n1 | ? | . | ? | - | 8.9µM | .
COc1cccc(-c2nc(-c3ccccn3)no2)c1 | . | 1.46µM | - | 20µM | . | 2.31µM
Cc1ccc(CSCc2ccc(C(=O)O)o2)cc1 | . | . | ? | - | . | .
Cc1nc(N2CCCC2)ncc1C(=O)Nc1ccc(F)cc1F | - | - | - | - | - | .
Cc1cccc(CS(=O)(=O)Cc2ccc(C(=O)NCCN3CCCCC3C)o2)c1 (configuration not stated) | . | - | 35µM | - | - | -
COC(=O)c1ccccc1NC(=O)CN1C(=O)COc2ccccc21 | - | ? | - | - | - | -
CCN(c1ccccc1)c1cc(C)nc2ncnn12 | - | . | - | - | - | .
